“And” between values parts separate entries of the source, which are not always exact repeats. Equal values may be shown once. About 2,000 (36%) of roughly 5,500 compounds were called active. Inconclusive results (about 18%) are left out. Rule as the data show it: active = normalized growth mostly below about 0.91 (no sharp cut-off); inconclusive = no clear call, values can overlap the other calls; inactive = mostly above about 0.92. The list shows a part of the results.
Assay: chemical genetic growth profiling, strain panel (AID 1159580);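 also: tested at 20 µM; growth read once vehicle control cultures reached saturation at 30 °C; 1 = growth at the plate median or of vehicle wells; lower values mean less growth of the strain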
Details: S. cerevisiae deletion strains, growth OD

Measured: normalized growth

COc1cc(OC)c2c(OC)c(-c3ccc4c(c3)OCO4)c(=O)oc2c1
inactive: locus YAL013W, strain DEP1, active compounds read low 0.982 | locus YAL021C, strain ccr4, active compounds read low 0.968 | locus YAL026C, strain drs2, active compounds read low 0.957 | locus YAL030W, strain snc1, active compounds read low 0.975 | locus YBL061C, strain skt5, active compounds read low 0.955 | locus YBR009C, strain hhf1, active compounds read low 0.934 | locus YBR021W, strain FUR4, active compounds read low 0.975 | locus YBR023C, strain chs3, active compounds read low 0.943 | locus YBR171W, strain sec66, active compounds read low 1 | locus YBR229C, strain ROT2, active compounds read low 0.987 | locus YBR231C, strain swc5, active compounds read low 0.954 | locus YBR279W, strain paf1, active compounds read low 0.969 | locus YCL011C, strain gbp2, active compounds read low 0.966 | locus YCL016C, strain dcc1, active compounds read low 0.969 | locus YCL029C, strain bik1, active compounds read low 0.995 | locus YCL061C, strain MRC1, active compounds read low 0.985 | locus YCL069W, strain vba3, active compounds read low 1.01 | locus YCR088W, strain abp1, active compounds read low 0.988 | locus YDL005C, strain med2, active compounds read low 0.983 | locus YDL035C, strain GPR1, active compounds read low 0.987 | locus YDL040C, strain nat1, active compounds read low 0.971 | locus YDL074C, strain BRE1, active compounds read low 0.93 | locus YDL101C, strain DUN1, active compounds read low 0.982 | locus YDL134C, strain PPH21, active compounds read low 0.986 | locus YDL185W, strain tfp1, active compounds read low 0.996 | locus YDL192W, strain arf1, active compounds read low 0.979 | locus YDR001C, strain nth1, active compounds read low 0.98 | locus YDR069C, strain doa4, active compounds read low 0.982 | locus YDR101C, strain arx1, active compounds read low 0.975 | locus YDR150W, strain NUM1, active compounds read low 1.01 | locus YDR159W, strain sac3, active compounds read low 0.951 | locus YDR162C, strain NBP2, active compounds read low 0.973 | locus YDR195W, strain ref2 1.05 | locus YDR297W, strain sur2, active compounds read low 0.974 | locus YDR318W, strain mcm21, active compounds read low 0.976 | locus YDR334W, strain swr1, active compounds read low 0.983 | locus YDR335W, strain msn5, active compounds read low 1.01 | locus YDR388W, active compounds read low 0.972 | locus YDR502C, strain sam2, active compounds read low 0.956 | locus YEL003W, strain gim4, active compounds read low 0.971 | locus YEL037C, strain rad23, active compounds read low 0.986 | locus YEL061C, strain CIN8 (second series), active compounds read low 1 | locus YEL061C, strain CIN8, active compounds read low 0.996 | locus YER015W, strain faa2, active compounds read low 0.96 | locus YER016W, strain bim1, active compounds read low 0.974 | locus YER110C, active compounds read low 0.972 | locus YER111C, strain swi4, active compounds read low 1.02 | locus YER155C, strain BEM2 (second series), active compounds read low 0.897 | locus YER155C, strain BEM2, active compounds read low 0.988 | locus YER167W, strain BCK2, active compounds read low 0.99 | locus YFR010W, strain ubp6, active compounds read low 1.01 | locus YGL078C, strain dbp3, active compounds read low 0.99 | locus YGL086W, strain mad1, active compounds read low 0.976 | locus YGL167C, strain pmr1, active compounds read low 0.963 | locus YGL173C, strain kem1, active compounds read low 0.98 | locus YGL227W, strain vid30, active compounds read low 1 | locus YGL240W, strain doc1, active compounds read low 0.941 | locus YGL248W, strain PDE1, active compounds read low 0.985 | locus YGL253W, strain hxk2, active compounds read low 0.936 | locus YGR078C, strain PAC10, active compounds read low 0.962 | locus YGR135W, strain pre9, active compounds read low 0.931 | locus YGR229C, strain SMI1, active compounds read low 0.921 | locus YGR252W, strain gcn5, active compounds read low 0.903 | locus YHR013C, strain ard1, active compounds read low 0.962 | locus YHR027C, strain rpn1, active compounds read low 0.999 | locus YHR030C, strain SLT2, active compounds read low 0.993 and 0.954 | locus YHR079C, strain IRE1 (second series), active compounds read low 0.976 | locus YHR079C, strain IRE1, active compounds read low 0.948 | locus YHR094C, strain hxt1, active compounds read low 0.994 | locus YHR129C, strain ARP1, active compounds read low 0.989 | locus YHR142W, strain chs7, active compounds read low 0.882 | locus YHR200W, strain rpn10, active compounds read low 0.981 | locus YIL066C, strain RNR3, active compounds read low 0.982 | locus YIL073C, strain SPO22, active compounds read low 0.978 | locus YIL125W, strain kgd1, active compounds read low 0.997 | locus YIR030C, strain dcg1, active compounds read low 0.975 | locus YJL092W, strain hpr5, active compounds read low 0.994 | locus YJL095W, strain BCK1 (second series), active compounds read low 0.97 | locus YJL095W, strain BCK1, active compounds read low 0.915 and 0.957 | locus YJL115W, strain asf1, active compounds read low 1 | locus YJL129C, strain trk1, active compounds read low 0.97 | locus YJL134W, strain LCB3, active compounds read low 0.991 | locus YJL154C, strain vps35, active compounds read low 0.993 | locus YJL164C, strain tpk1, active compounds read low 0.946 | locus YJL166W, strain qcr8, active compounds read low 0.931 | locus YJL168C, strain set2, active compounds read low 0.976 | locus YJL187C, strain SWE1 (second series), active compounds read low 0.977 | locus YJL187C, strain SWE1, active compounds read low 0.971 | locus YJR043C, strain POL32, active compounds read low 1.01 | locus YJR066W, strain TOR1, active compounds read low 0.95
active: locus YDR137W, strain rgp1, active compounds read low 0.777 | locus YDR392W, strain spt3, active compounds read low 0.477

— PubChem BioAssay AID1159580 (chemical genetic matrix, 2015)
